# Test results as given in the supplement of paper PMC9433436.
# ± gives the standard deviation of the averaged measurements. Whole data set: some 4,100 sequences, median “relative kcat/Km (krel) vs genomic leader AAAGAU” near 1.7, cut for the highest 2% near 6.5. The list comes from a sample in which the highest values are over-represented; it also holds similar and randomly drawn sequences.
# Target: T1, E. coli RNase P holoenzyme (M1 P RNA + rnpA protein) (UniProt P0A7Y8)
# T1 sequence: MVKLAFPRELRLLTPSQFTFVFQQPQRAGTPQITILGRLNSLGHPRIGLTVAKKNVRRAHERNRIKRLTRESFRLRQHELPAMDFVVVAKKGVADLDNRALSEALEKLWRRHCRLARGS
# Test: relative kcat/Km (krel) vs genomic leader AAAGAU (relative (reference leader = 1)); higher = faster RNase P cleavage
# Experimental: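 HTS-Kin: a pool of ptRNA-Met (21C construct) with all 4096 combinations of 5' leader nucleotides N(-6) to N(-1) was processed in vitro by E. coli RNase P (P RNA + rnpA/C5 protein) under multiple-turnover conditions at 37 C, pH 8, 17.5 mM MgCl2. Residual substrate was Illumina-sequenced at several fractions reacted, and relative kcat/Km (krel) was computed by internal competition kinetics, calibrated to the genomic leader (AAAGAU = 1). The listed hexamer is the varied N(-6)..N(-1) leader (DNA letters), and it sits between a fixed 5' stem-loop flank (GCAUGCACGAAAGUGCGUGCUAUGAA) and the mature tRNA-Met starting GGCUACGUAGCUCAGUUGG. Two technical replicates are averaged.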
# [1] = fraction of substrate reacted: ~26-29% (28.66% repeat 1, 26.4% repeat 2)
# [2] = fraction of substrate reacted: ~9-10% (9.79% repeat 1, 9.1% repeat 2)
# [3] = fraction of substrate reacted: ~13-16% (15.68% repeat 1, 13.17% repeat 2)
Sequence,relative kcat/Km [1],relative kcat/Km [2],relative kcat/Km [3]
CTCAAC,7.63 ± 3.4,3.75 ± 0.14,5.06 ± 1.2
AGGCTC,0.722 ± 0.43,–,–
CTTTAC,6.2 ± 1.9,4.38 ± 1.7,4.59 ± 1.3
TGCTGT,1.11 ± 1.1,–,0.877 ± 0.71
GACAAT,5.83 ± 2.4,3.33 ± 1.5,3.55 ± 1.1
TACATA,6.5 ± 2.8,3.93 ± 2,4.55 ± 0.65
CTCTTT,7.01 ± 3,3.59 ± 0.8,4.98 ± 1.2
TGTATC,4 ± 1.6,1.92 ± 0.29,2.43 ± 0.36
ATCCGG,0.881 ± 0.16,–,0.394 ± 0.063
TCCTGC,7.5 ± 3.9,4.64 ± 1.6,5.78 ± 1.5
GCCTTC,5.81 ± 3.1,3 ± 0.21,4.03 ± 2.2
AGTTAG,4.77 ± 1.3,2.06 ± 1.1,2.34 ± 0.29
ATTTGC,5.35 ± 1.6,3.17 ± 0.9,3.69 ± 0.87
TCATGG,0.476 ± 0.47,0.253 ± 0.062,0.443 ± 0.084
ATCTCG,3.55 ± 1.2,2.52 ± 2,2.14 ± 0.37
TCCATT,7.33 ± 3.2,4.11 ± 1.2,4.85 ± 1.2
GGCGAA,3.85 ± 1.4,2.38 ± 1.1,2.86 ± 0.39
AATCAC,4.12 ± 1.3,2.09 ± 1.1,2.63 ± 0.078
AAGAAT,3.17 ± 1.4,2.06 ± 0.33,1.89 ± 0.36
TTTTAA,6.68 ± 2.5,4.32 ± 1.7,4.88 ± 0.61
ATCCAG,3.83 ± 0.61,1.67 ± 0.93,1.77 ± 0.18
GGCCGC,3.73 ± 0.94,1.55 ± 0.064,1.97 ± 0.17
TCCCTA,4.34 ± 1.6,3.22 ± 1.7,3.63 ± 0.34
AACTAC,6.38 ± 2.5,3.89 ± 1.7,4.66 ± 0.63
TTCTGG,1.66 ± 0.46,0.949 ± 0.38,0.819 ± 0.094
CACACT,4.82 ± 1.5,2.56 ± 0.39,3.16 ± 0.72

Sequence,relative kcat/Km [1],relative kcat/Km [2],relative kcat/Km [3]
ACAGAG,1.94 ± 0.09,–,0.878 ± 0.38
CTCAGA,8.03 ± 2.7,4.71 ± 1.4,5.99 ± 1
CGCATT,4.66 ± 2,2.39 ± 0.24,2.95 ± 0.92
CCTAAA,3.14 ± 0.82,2.53 ± 1.5,2.31 ± 0.051
TATAAT,5.41 ± 2.8,3.05 ± 0.91,3.72 ± 0.38
CACCAG,3.58 ± 1.1,2.64 ± 2.5,1.93 ± 0.07
AAATAA,3.44 ± 1.2,2.68 ± 1.5,2.92 ± 0.98
ACATAC,6.1 ± 2.7,3.09 ± 1.3,3.78 ± 0.48
TTCCCC,5.59 ± 1.9,3.49 ± 1.7,4.17 ± 0.71
TACTGT,1.19 ± 0.64,0.799 ± 0.45,1.56 ± 1.4
ATATAA,4.9 ± 1.7,2.75 ± 1.4,3.31 ± 0.47
TTAGTG,0.934 ± 0.09,–,–
CCACCG,1.08 ± 0.58,–,–
TTCTGT,2.43 ± 1.9,–,–
TTCAAC,8.94 ± 3.2,4.99 ± 1.6,6.12 ± 0.93
CTCTCC,6.17 ± 2.2,3.04 ± 0.91,4.91 ± 0.6
TTCTTA,7.98 ± 3.2,4.55 ± 1.2,5.9 ± 0.59
GCCCAT,5.4 ± 1.5,3.07 ± 2.2,3.36 ± 0.14
GCAAAT,1.93 ± 0.58,2.24 ± 0.9,2.01 ± 0.39
TACACG,3.55 ± 0.64,2.67 ± 2.1,2.37 ± 0.74
TGGAGT,1.17 ± 1.1,–,–
CCCTCC,4.21 ± 1.1,3.55 ± 1.1,3.38 ± 0.94
TGGTCT,0.817 ± 0.39,–,–
TCCAGC,6.09 ± 2,4.58 ± 2.5,4.83 ± 0.15
CAGATT,2.79 ± 0.81,1.72 ± 0.68,2 ± 0.1
GTCGAG,4.03 ± 1.6,2.05 ± 1.5,2.123 ± 0.001

Sequence,relative kcat/Km [1],relative kcat/Km [2],relative kcat/Km [3]
GACTCC,5.61 ± 2,3.31 ± 0.62,4.26 ± 0.76
AATTAG,3.09 ± 1.5,–,1.34 ± 0.23
CCGACA,0.842 ± 0.8,0.997 ± 0.31,–
TAGTAA,6.72 ± 3,3.7 ± 0.66,4.78 ± 0.65
CTATCT,4.18 ± 1.4,3.05 ± 0.67,3.54 ± 0.89
GCCATT,4.74 ± 1.7,1.91 ± 0.79,2.36 ± 0.9
GGGATG,0.779 ± 0.15,0.585 ± 0.41,–
CTCAAT,7.66 ± 3.5,4.23 ± 0.85,5.46 ± 1.7
CTACTC,2.14 ± 0.28,2.13 ± 1.3,1.61 ± 0.43
TTCCAT,10.3 ± 4.6,4.71 ± 0.96,7.43 ± 1.3
AACAAT,4.49 ± 1.9,1.84 ± 0.24,3.26 ± 0.41
TAACTC,2.26 ± 0.86,1.62 ± 0.57,1.49 ± 0.16
GACGAC,7.89 ± 2.8,3.35 ± 0.49,5.87 ± 1.6
CTTTAG,3.51 ± 0.57,2.44 ± 1.3,2.14 ± 0.24
CACTAC,8.23 ± 3.5,4.63 ± 0.25,6.82 ± 2.5
GGCCAC,2.65 ± 0.59,0.682 ± 0.091,1.39 ± 0.35
ACCCGT,1.96 ± 1.4,1.55 ± 1.5,1.9 ± 1.9
AGCTCA,3.13 ± 1.1,2.57 ± 1.9,2.16 ± 0.53
GACGAT,2.68 ± 1.1,1.52 ± 0.65,2.06 ± 1.5
GCATGA,2.21 ± 0.69,1.91 ± 0.28,1.07 ± 0.63
TATACC,2.84 ± 1.4,1.83 ± 0.44,2.35 ± 0.29
GGCTTT,2.15 ± 0.52,2.05 ± 0.44,1.76 ± 0.074
CTCAAA,8.02 ± 3.1,4.31 ± 1.6,4.92 ± 1.4
AATTTG,0.989 ± 0.62,–,–
CAGTAC,6.37 ± 2.2,3.68 ± 1.6,4.92 ± 0.95
TTTGCC,2.42 ± 0.16,1.81 ± 0.95,1.79 ± 0.37

Sequence,relative kcat/Km [1],relative kcat/Km [2],relative kcat/Km [3]
TACCAC,6.63 ± 2.9,3.48 ± 1.4,4.03 ± 1.6
CAGAGG,0.599 ± 0.16,–,–
TTTTTA,3.44 ± 0.81,3.12 ± 2.4,2.58 ± 0.21
ATCTGG,1.46 ± 0.34,0.825 ± 0.53,–
CACTGT,1.51 ± 1.1,1.07 ± 0.037,0.947 ± 0.35
AGCCTA,2.57 ± 0.69,2.05 ± 0.87,1.97 ± 0.57
ACGCAT,3.39 ± 1.3,1.58 ± 0.85,2.23 ± 0.052
GGAGCT,1.64 ± 0.58,1.22 ± 0.62,0.705 ± 0.57
ACCTCA,4 ± 1.2,3.35 ± 1.8,3.24 ± 0.27
TGTTAA,7.94 ± 3.5,4.01 ± 0.87,5.39 ± 1.7
ATCACC,5.67 ± 2,3.18 ± 0.62,3.68 ± 1
GACAAG,4.06 ± 0.99,2 ± 1.4,2.152 ± 0.02
CATTGC,5.82 ± 2.3,3.51 ± 1.1,4.2 ± 0.93
CCAGTC,1.52 ± 0.37,2.41 ± 0.63,1.32 ± 0.76
ATATAT,6.84 ± 3.3,3 ± 0.9,4.49 ± 0.51
TGCGGT,2.25 ± 1.2,–,–
AAGATT,2.06 ± 0.8,1.89 ± 0.21,1.82 ± 0.21
ATCGAT,3.36 ± 1.2,1.99 ± 0.67,3 ± 0.7
GTTACA,3.09 ± 1.2,1.9 ± 0.82,2.16 ± 0.12
AATGCC,1.48 ± 0.22,2.38 ± 1.7,1.43 ± 0.1
CTCGCA,6.71 ± 2.1,4.01 ± 1.4,4.94 ± 0.48
CATTAA,5.92 ± 2,3.66 ± 2.4,4.11 ± 0.12
GATGAG,0.577 ± 0.44,–,–
GGGGCG,0.656 ± 0.0035,0.268 ± 0.026,–
TCCAAC,5.77 ± 1.9,3.85 ± 2,4.11 ± 0.11
TACTCC,6.63 ± 2.8,3.23 ± 0.81,5.06 ± 1

Sequence,relative kcat/Km [1],relative kcat/Km [2],relative kcat/Km [3]
AATTAT,5.76 ± 2.3,3.11 ± 0.81,4.75 ± 0.82
ATCTCC,6.39 ± 2.9,3.67 ± 0.85,4.83 ± 1.4
TCTCGA,4.89 ± 2,3.05 ± 0.36,3.16 ± 0.42
CACGGA,0.766 ± 0.63,–,–
GTCTAA,10.1 ± 4.8,4.58 ± 0.43,7.55 ± 1.7
TTTAGA,5.73 ± 2.2,2.52 ± 0.65,3.74 ± 0.44
GGTCAC,3.14 ± 0.83,2.53 ± 0.97,2.2 ± 0.29
CGCTGA,3.55 ± 0.89,1.89 ± 0.05,2.02 ± 1
TCCGCT,3.65 ± 1.5,2.17 ± 0.033,2.55 ± 2
GACGCC,6.69 ± 2.6,3.241 ± 0.028,4.62 ± 1.3
AAGCAC,3.12 ± 1.2,2.14 ± 1.2,1.53 ± 0.4
CCTTCA,1.84 ± 0.056,1.71 ± 1.4,1.18 ± 0.065
TTCAGG,2.76 ± 0.9,1.31 ± 0.71,1.12 ± 0.87
GTCAGC,7.22 ± 2.9,4.18 ± 1.7,5.29 ± 0.92
AGTACT,3.74 ± 1.6,2.34 ± 1.3,2.42 ± 0.095
TCACGC,4.05 ± 1.5,2.24 ± 0.65,3 ± 0.93
AACACT,3.76 ± 0.87,1.88 ± 1.1,2.41 ± 0.39
GTCTCC,8.17 ± 3.2,4.62 ± 1.7,6.15 ± 0.65
AATTGA,4.64 ± 1.2,2.34 ± 0.47,3.16 ± 0.37
GTATAA,5.6 ± 2,3.41 ± 1.2,4.18 ± 0.35
TTTTGC,6.61 ± 2.8,3.65 ± 1.3,4.42 ± 1.1
CTCCGT,2.01 ± 1.7,–,1.79 ± 1.2
